Results: PubChem BioAssay (Tox21)
Several values for one entry are separate records, joined by “and”; a condition that tells them apart may be missing. Equal values may be shown once. Inconclusive results are not listed. Entries that show only a call come without a potency. Unmarked numbers belong to inactive results. Activity calls are given as the source filed them. Calls follow the shape of the dose curve; as a rule, active = well fitted curve in the direction sought with a large enough effect in the repeat runs; inconclusive = weak or mixed curves; inactive = no such curve, though single readings can be large; an effect the other way counts as inactive or inconclusive.

How the values were obtained:
[1] = target: Cytochrome P450 2D6 (Homo sapiens) (UniProt P10635); assay: Cytochrome P450 Family 2 Subfamily D Member 6 (CYP2D6) small molecule antagonists: luciferase reporter qHTS assay (AID 1671196); also: nearly all actives have a fitted effect of over 50% in size; as to activity change, negative = inhibition: series mostly up to about 120 µM
Chain of Cytochrome P450 2D6 (Homo sapiens) (P10635 whole entry, looked up): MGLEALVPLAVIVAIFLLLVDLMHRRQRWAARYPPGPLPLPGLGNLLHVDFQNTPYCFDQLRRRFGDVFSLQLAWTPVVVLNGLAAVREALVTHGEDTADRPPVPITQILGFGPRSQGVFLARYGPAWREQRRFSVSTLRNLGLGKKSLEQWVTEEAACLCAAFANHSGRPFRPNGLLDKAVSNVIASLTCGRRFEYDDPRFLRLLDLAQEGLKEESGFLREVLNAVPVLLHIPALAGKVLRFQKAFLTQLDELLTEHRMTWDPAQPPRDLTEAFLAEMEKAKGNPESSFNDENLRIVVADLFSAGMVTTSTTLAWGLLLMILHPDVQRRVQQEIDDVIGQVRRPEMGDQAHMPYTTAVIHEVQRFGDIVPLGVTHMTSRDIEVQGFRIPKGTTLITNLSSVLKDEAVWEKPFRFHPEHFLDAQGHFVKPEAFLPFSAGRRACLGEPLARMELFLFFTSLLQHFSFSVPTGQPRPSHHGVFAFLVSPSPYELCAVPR
Outline: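 CYP2D6 enzyme–substrate mix was held with compound for 10 min at room temperature, then NADPH regeneration solution was added and the reaction ran 1 h at room temperature. Luciferin product was detected by luminescence after 20 min with detection reagent.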

[2] = target: Cytochrome P450 2C19 (Homo sapiens) (UniProt P33261); assay: Cytochrome P450 Family 2 Subfamily C Member 19 (CYP2C19) small molecule antagonists: luciferase reporter qHTS assay (AID 1671197); also: nearly all actives have a fitted effect of over 65% in size; as to activity change, negative = inhibition: series mostly up to about 120 µM
Chain of Cytochrome P450 2C19 (Homo sapiens) (P33261 whole entry, looked up): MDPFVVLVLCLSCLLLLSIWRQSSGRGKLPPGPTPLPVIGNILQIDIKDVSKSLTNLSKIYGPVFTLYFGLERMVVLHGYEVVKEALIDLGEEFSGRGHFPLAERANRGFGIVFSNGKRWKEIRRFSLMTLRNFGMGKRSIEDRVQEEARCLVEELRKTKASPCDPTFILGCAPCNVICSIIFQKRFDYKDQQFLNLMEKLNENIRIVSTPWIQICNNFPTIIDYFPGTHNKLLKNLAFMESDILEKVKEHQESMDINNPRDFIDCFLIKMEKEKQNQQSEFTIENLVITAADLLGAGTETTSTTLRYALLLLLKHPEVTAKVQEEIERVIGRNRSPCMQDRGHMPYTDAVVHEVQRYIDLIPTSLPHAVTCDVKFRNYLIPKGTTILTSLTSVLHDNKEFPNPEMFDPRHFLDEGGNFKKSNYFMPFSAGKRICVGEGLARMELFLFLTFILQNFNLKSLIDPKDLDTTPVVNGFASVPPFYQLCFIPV
Outline: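 Inhibition of CYP2C19 was scored from loss of luminescence in a P450-Glo proluciferin substrate assay, NADPH-started and run 1 h at 37C, with ketoconazole as positive control.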

[3] = target: Cytochrome P450 1A2 (Homo sapiens) (UniProt P05177); assay: Cytochrome P450 Family 1 Subfamily A Member 2 (CYP1A2) small molecule antagonists: luciferase reporter qHTS assay (AID 1671199); also: nearly all actives have a fitted effect of over 50% in size; as to activity change, negative = inhibition: series mostly up to about 120 µM
Chain of Cytochrome P450 1A2 (Homo sapiens) (P05177 whole entry, looked up): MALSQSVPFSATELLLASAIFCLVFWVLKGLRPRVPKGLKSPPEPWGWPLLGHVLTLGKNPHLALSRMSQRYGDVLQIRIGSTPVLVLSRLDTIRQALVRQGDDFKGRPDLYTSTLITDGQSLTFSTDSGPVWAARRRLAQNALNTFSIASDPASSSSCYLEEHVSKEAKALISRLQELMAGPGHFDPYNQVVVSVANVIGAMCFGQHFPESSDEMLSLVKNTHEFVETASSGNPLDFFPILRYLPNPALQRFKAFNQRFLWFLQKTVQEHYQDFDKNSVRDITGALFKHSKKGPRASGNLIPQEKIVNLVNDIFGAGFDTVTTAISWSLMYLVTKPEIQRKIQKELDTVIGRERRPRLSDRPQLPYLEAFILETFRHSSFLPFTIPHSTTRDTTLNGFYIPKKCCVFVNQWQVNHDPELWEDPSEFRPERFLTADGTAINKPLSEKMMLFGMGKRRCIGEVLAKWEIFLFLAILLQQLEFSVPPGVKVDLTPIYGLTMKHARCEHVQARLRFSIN
Outline: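 Human CYP1A2 activity measured with a P450-Glo proluciferin substrate; compounds in DMSO preincubated 10 min at room temperature with enzyme-substrate mix, then NADPH regeneration system added for 1 h. Luciferin detection reagent, 20 min, luminescence read.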

[4] = target: Voltage-gated inwardly rectifying potassium channel KCNH2 (Homo sapiens) (UniProt Q12809); assay: Human Ether-a-go-go-Related Gene (hERG) channel small molecule antagonists: fluorescence cell-based qHTS assay (AID 1671200); also: nearly all actives have a fitted effect of over 50% in size;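 as to activity change, negative = inhibition: hERG-expressing U2OS cells given a thallium stimulus after FluxOR II dye loading; series mostly up to about 77 µM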
Chain of Voltage-gated inwardly rectifying potassium channel KCNH2 (Homo sapiens) (Q12809 whole entry, looked up): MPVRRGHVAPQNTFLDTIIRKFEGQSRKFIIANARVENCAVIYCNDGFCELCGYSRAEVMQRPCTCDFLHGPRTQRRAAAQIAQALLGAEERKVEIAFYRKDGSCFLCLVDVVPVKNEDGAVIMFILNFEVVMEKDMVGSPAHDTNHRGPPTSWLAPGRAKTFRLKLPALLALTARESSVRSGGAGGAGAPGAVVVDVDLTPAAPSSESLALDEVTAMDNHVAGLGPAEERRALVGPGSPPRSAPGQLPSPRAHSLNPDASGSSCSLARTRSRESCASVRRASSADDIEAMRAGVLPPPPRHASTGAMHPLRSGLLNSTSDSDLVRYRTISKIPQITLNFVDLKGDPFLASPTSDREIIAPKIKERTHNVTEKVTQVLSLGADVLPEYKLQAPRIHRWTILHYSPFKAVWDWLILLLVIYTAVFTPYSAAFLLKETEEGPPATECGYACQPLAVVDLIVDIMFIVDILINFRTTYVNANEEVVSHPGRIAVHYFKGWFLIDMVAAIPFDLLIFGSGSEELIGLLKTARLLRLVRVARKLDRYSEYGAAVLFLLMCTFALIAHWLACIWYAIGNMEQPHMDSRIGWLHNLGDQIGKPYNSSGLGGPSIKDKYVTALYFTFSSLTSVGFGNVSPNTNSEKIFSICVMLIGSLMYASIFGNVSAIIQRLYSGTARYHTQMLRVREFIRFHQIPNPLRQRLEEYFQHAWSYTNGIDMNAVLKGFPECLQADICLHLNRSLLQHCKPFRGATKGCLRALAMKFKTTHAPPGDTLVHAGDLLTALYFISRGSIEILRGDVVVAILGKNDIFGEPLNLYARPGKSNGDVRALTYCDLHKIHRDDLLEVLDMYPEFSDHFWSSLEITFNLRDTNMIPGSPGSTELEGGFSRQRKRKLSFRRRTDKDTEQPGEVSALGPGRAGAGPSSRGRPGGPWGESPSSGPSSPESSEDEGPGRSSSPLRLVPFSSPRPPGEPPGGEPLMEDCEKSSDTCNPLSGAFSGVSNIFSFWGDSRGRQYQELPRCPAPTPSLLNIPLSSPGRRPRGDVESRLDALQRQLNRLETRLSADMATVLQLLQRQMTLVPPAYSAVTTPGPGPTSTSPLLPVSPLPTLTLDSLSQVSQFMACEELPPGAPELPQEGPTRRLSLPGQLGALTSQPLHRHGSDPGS
Outline: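 hERG-U2OS cells plated overnight at 37 C, loaded with FluxOR II dye 1 h at RT in dark; after 10 min, thallium stimulus added. Fluorescence (480/540 nm) read kinetically for 2 min at 1 s intervals.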

[5] = target: Cytochrome P450 3A4 (Homo sapiens) (UniProt P08684); assay: Cytochrome P450 Family 3 Subfamily A Member 4 (CYP3A4) small molecule antagonists: luciferase reporter qHTS assay (AID 1671201); also: nearly all actives have a fitted effect of over 50% in size; as to activity change, negative = inhibition: series mostly up to about 120 µM
Chain of Cytochrome P450 3A4 (Homo sapiens) (P08684 whole entry, looked up): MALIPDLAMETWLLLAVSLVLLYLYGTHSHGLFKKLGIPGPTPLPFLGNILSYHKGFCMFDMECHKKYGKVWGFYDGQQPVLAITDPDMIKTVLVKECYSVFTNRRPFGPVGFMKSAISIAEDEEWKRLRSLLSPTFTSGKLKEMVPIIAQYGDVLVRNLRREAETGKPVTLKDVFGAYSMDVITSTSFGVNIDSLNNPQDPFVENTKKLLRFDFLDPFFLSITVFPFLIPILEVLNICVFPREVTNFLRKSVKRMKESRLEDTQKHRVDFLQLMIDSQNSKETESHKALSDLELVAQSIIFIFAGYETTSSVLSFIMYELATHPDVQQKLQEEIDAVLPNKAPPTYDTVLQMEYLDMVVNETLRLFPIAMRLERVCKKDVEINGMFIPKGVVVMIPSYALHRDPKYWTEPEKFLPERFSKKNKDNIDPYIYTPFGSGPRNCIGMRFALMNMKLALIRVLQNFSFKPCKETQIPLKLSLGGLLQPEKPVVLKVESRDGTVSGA
Outline: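 P450-Glo CYP3A4 luminescent assay: compounds preincubated 10 min at room temperature with enzyme and proluciferin substrate, NADPH regeneration added, 1 h room-temperature reaction, stopped with luciferin detection reagent; luminescence read after 20 min. Ketoconazole positive control.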

[6] = target: Cytochrome P450 2C9 (Homo sapiens) (UniProt P11712); assay: Cytochrome P450 Family 2 Subfamily C Member 9 (CYP2C9) small molecule antagonists: luciferase reporter qHTS assay (AID 1671198); also: nearly all actives have a fitted effect of over 50% in size; as to activity change, negative = inhibition: series mostly up to about 120 µM
Chain of Cytochrome P450 2C9 (Homo sapiens) (P11712 whole entry, looked up): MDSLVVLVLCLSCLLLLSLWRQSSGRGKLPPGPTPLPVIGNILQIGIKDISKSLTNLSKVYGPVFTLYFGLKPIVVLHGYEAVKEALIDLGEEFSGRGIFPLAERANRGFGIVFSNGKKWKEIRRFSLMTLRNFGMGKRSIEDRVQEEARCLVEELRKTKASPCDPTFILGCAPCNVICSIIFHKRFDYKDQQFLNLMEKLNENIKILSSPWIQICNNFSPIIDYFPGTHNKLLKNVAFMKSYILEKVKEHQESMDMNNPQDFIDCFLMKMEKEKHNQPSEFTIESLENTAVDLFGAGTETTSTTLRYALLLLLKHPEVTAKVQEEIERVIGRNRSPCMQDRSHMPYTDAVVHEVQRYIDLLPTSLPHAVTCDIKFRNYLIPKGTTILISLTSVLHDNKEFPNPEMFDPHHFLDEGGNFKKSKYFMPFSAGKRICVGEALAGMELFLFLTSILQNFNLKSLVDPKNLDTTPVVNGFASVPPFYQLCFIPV
Outline: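 Enzyme-substrate mix preincubated with compound 10 min at room temperature; reaction started with NADPH regeneration solution, 1 h 37C. Luminescent luciferin product read after 20 min detection reagent.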
Potency is read from the fitted curve at half-maximal effect.

CN(C(=O)c1c(O)c2ccccc2n(C)c1=O)c1ccccc1
Potency [1]: inactive | Potency [2]: inactive | Potency [3]: inactive | Potency [4]: inactive | Potency [5]: inactive

O=C(c1ccccc1)C1CCCCC1
Potency [1]: inactive | Potency [2]: 71 µM (active) | Potency [3]: 44.8 µM (active) | Potency [4]: inactive

COc1ccccc1OCC(O)CN1CCN(CC(=O)Nc2c(C)cccc2C)CC1 (configuration not stated)
Potency [1]: 13.8 µM (active) | Potency [2]: inactive | Potency [3]: inactive | Potency [4]: inactive

C/C=C(\C)C#N
Potency [1]: inactive | Potency [2]: 78.4 µM (active) | Potency [4]: inactive | Potency [5]: inactive

COC(C)(C)CCCC(C)CC=O (configuration not stated)
Potency [1]: inactive | Potency [2]: inactive | Potency [3]: inactive | Potency [4]: inactive | Potency [5]: inactive

FC(F)OC(Cl)C(F)(F)F (configuration not stated)
Potency [1]: inactive | Potency [6]: inactive | Potency [3]: 39.9 µM (active) | Potency [4]: inactive | Potency [5]: inactive

C=C1CC[C@H]2C[C@@H]1C2(C)C
Potency [1]: inactive | Potency [2]: inactive | Potency [3]: inactive | Potency [4]: inactive | Potency [5]: inactive

Nc1ccccc1S(=O)(=O)O
Potency [1]: inactive | Potency [2]: inactive | Potency [3]: inactive | Potency [4]: inactive | Potency [5]: inactive

CC(=O)c1ccccc1O
Potency [1]: inactive | Potency [2]: inactive | Potency [3]: inactive | Potency [4]: inactive

O=C1CCCC(=O)C1
Potency [1]: inactive | Potency [2]: inactive | Potency [4]: inactive | Potency [5]: inactive

COC(=O)NN
Potency [1]: inactive | Potency [6]: inactive | Potency [3]: inactive | Potency [4]: inactive | Potency [5]: inactive

O=C(O)COc1nn(Cc2ccccc2)c2ccccc12
Potency [1]: inactive | Potency [2]: inactive | Potency [3]: inactive | Potency [4]: inactive | Potency [5]: inactive

CCc1ccc(O)c(OC)c1
Potency [1]: inactive | Potency [6]: inactive | Potency [3]: 31.7 µM (active) | Potency [4]: inactive | Potency [5]: inactive

N#Cc1ccc(C2CCCc3cncn32)cc1 (configuration not stated)
Potency [1]: 12.7 µM (active) | Potency [2]: 12.7 µM (active) | Potency [3]: inactive | Potency [4]: inactive

CCn1nc(C(=O)O)c(=O)c2cc3c(cc21)OCO3
Potency [4]: inactive

Cn1c(N)c(N=O)c(=O)n(C)c1=O
Potency [2]: 58.2 µM (active) | Potency [6]: inactive | Potency [3]: inactive | Potency [4]: inactive | Potency [5]: inactive

c1ccc(CC2=NCCN2)cc1
Potency [6]: inactive | Potency [3]: inactive | Potency [4]: inactive | Potency [5]: inactive

Oc1ccc(C2CNCCc3c2cc(O)c(O)c3Cl)cc1 (configuration not stated)
Potency [3]: inactive | Potency [4]: inactive | Potency [5]: inactive

CCOC(=O)CC(C)=O
Potency [4]: inactive

CS(=O)(=O)O
Potency [2]: inactive | Potency [6]: inactive | Potency [3]: 31.9 µM (active) | Potency [4]: inactive

CC(=O)Nc1c(I)cc(I)c(C(=O)O)c1I
Potency [1]: 27.5 µM (active) | Potency [3]: 24.5 µM (active) | Potency [4]: inactive | Potency [5]: inactive

Cc1c(O)cccc1O
Potency [1]: inactive | Potency [4]: inactive | Potency [5]: 32.5 µM (active)

N=C(N)c1ccccc1
Potency [2]: inactive | Potency [6]: inactive | Potency [3]: inactive | Potency [4]: inactive

O=C1CCCCCCCCCCCN1
Potency [1]: inactive | Potency [3]: 70.9 µM (active) | Potency [4]: inactive

NCCc1cnc[nH]1
Potency [4]: inactive

Cc1nc2c([nH]1)c(=O)n(C)c(=O)n2Cc1ccco1
Potency [2]: inactive | Potency [6]: inactive | Potency [4]: inactive

Cc1cccn2c(=O)c(-c3nnn[nH]3)cnc12
Potency [2]: inactive | activity change, negative = inhibition [6]: -1.3% [at 23.6 µM] | activity change, negative = inhibition [4]: 0.271% [at 15.8 µM] | activity change, negative = inhibition [5]: 2.55% [at 23.6 µM]

CCN1CCC[C@H]1CNC(=O)c1c(O)c(Cl)cc(Cl)c1OC
Potency [2]: inactive | Potency [6]: inactive | Potency [4]: inactive

CCN(Cc1ccncc1)C(=O)C(CO)c1ccccc1 (configuration not stated)
Potency [4]: inactive

COc1ccc(CCN(C)CCCC(C#N)(c2cc(OC)c(OC)c(OC)c2)C(C)C)cc1OC (configuration not stated)
Potency [2]: inactive | Potency [3]: inactive | Potency [4]: 7.56 µM (active)

c1ccc([C@H]2CN3CCSC3=N2)cc1
Potency [2]: inactive | Potency [6]: inactive | Potency [4]: inactive | Potency [5]: inactive

CCN(CC)CCOCCOC(=O)C1(c2ccccc2)CCCC1
Potency [2]: inactive | Potency [6]: inactive | Potency [3]: inactive | Potency [4]: inactive

C[N+](C)(C)CC(O)CC(=O)[O-] (configuration not stated)
Potency [2]: inactive | Potency [6]: inactive | Potency [3]: inactive | Potency [4]: inactive | Potency [5]: inactive

COCCc1ccc(OCC(O)CNC(C)C)cc1 (configuration not stated)
Potency [4]: inactive

O=Cc1cccc([N+](=O)[O-])c1
Potency [2]: inactive | Potency [6]: inactive | Potency [3]: 39.7 µM (active) | Potency [4]: inactive | Potency [5]: inactive

CC/C=C\CCOC(C)=O
Potency [2]: inactive | Potency [6]: inactive | Potency [3]: inactive | Potency [4]: inactive

CC(=O)OCC(CCn1cnc2cnc(N)nc21)COC(C)=O
Potency [2]: inactive | Potency [6]: inactive | Potency [4]: inactive | Potency [5]: inactive

NS(=O)(=O)c1cc2c(cc1Cl)NC(C1CC3C=CC1C3)NS2(=O)=O (configuration not stated)
Potency [6]: 12.3 µM (active) | Potency [4]: inactive

Nc1c2c(nc3ccccc13)CCCC2O (configuration not stated)
Potency [2]: inactive | Potency [6]: inactive | Potency [3]: 15.5 µM (active) | Potency [4]: inactive | Potency [5]: inactive

CCc1cccc2c(CCO)c[nH]c12
Potency [2]: 17.4 µM (active) | Potency [3]: 7.76 µM (active) | Potency [4]: inactive | Potency [5]: inactive

CC(=O)OC/C=C(\C)CC/C=C(\C)CCC=C(C)C
Potency [2]: 20 µM (active) and 71 µM (active) | Potency [6]: 35.6 µM (active) | Potency [3]: inactive | Potency [4]: inactive | Potency [5]: 10 µM (active)

CCCCC(CC)COC(=O)c1ccccc1O (configuration not stated)
Potency [2]: inactive | Potency [6]: inactive | Potency [3]: inactive | Potency [4]: inactive | Potency [5]: inactive

CCCCCCCCS(=O)(=O)Cl
Potency [2]: inactive | Potency [6]: 32 µM (active) | Potency [3]: inactive | Potency [4]: inactive | Potency [5]: inactive

O=C(CCCN1CCC(O)(c2cccc(C(F)(F)F)c2)CC1)c1ccc(F)cc1
Potency [2]: inactive | Potency [6]: inactive | Potency [3]: inactive | Potency [5]: inactive

CC(=O)OCC(=O)[C@@]1(O)CCC2C3CCC4=CC(=O)CC[C@]4(C)C3[C@@H](O)C[C@@]21C (some centres not stated)
Potency [2]: inactive | Potency [3]: inactive | Potency [4]: inactive | Potency [5]: inactive
